Calls of active or inactive are those of the source. The call rests on the fitted dose curve; in most records, active means well fitted cell-killing curve with a large enough effect; inconclusive means small, poorly fitted or top-dose-only effect; inactive means flat fitted curve, though single readings scatter.
Assay: Cell Viability - LYMP1-003 - Assay at 24 hr (AID 963)
Settings: LYMP1-003 lymphoblastoid cell viability; series mostly up to 92.2 µM
Excerpt: NIH Chemical Genomics Center [NCGC]
NIH Molecular Libraries Screening Centers Network [MLSCN]
National Institutes of Environmental Health Sciences [NIEHS]
National Toxicology Program [NTP]
We have developed a 1536-well cell-based assay for quantitative high throughput screening (qHTS) against a number of cell lines to determine in vitro cytotoxicity of small molecules. This particular assay uses a human lymphoblastoid cell line (LYMP1-003) purchased from Coriell Institute for Medical Research.
NCGC Assay Protocol Summary:
The CellTiter-Glo luminescent cell viability assay (Promega) is a homogeneous method to measure the number of viable cells in culture. The end point readout of this assay is based on quantitation of intracellular ATP, an indicator of metabolic activity, using the luciferase reaction. Luciferase catalyzes the oxidation of beetle Luciferin to oxyluciferin and light in the presence of ATP. The luminescent signal is proportional to amount of ATP present.
Using the CellTiter-Glo luminescent cell viability assay, the amount of cellular ATP was measured in the lymphoblastoid cell line with complete culture medium following compound treatment for 24 hours. The assay was performed in opaque white Kalypsys 1536-well plates. In the screen, tetraoctylammonium bromide was used as positive control. Library compounds were measured for their ability to cause acute toxicity in the cell line, as reflected by a decrease in intracellular ATP levels, in a concentration-dependent manner. […] AC50 values were determined from concentration-response data modeled with the standard Hill equation.
qHTS protocol for CellTiter Glo lymphoblastoid cellular assay
[Step] [Parameter] [Value] [Description]
1. Reagent; 5 uL; 2500 lymphoblastoid cells/well
2. Time; 5 hr; 37 C incubation
4. Controls; 23 nL; Tetraoctylammonium bromide 6.4pM to 92 uM
5. Time; 24 hr; 37 C incubation
6. Reagent; 5 uL; CellTiter Glo reagent
7. Time; 30 min; Room Temperature
8. Detection; Luminescence; Viewlux plate reader
Keywords: cell viability, cytotoxicity, lymphoblastoid cell line, luminescence, NTPHTS, NTPHTS_NCGC, NIEHS, DSSTox, MLSMR, MLSCN, NIH Roadmap, qHTS, NCGC

Structure (SMILES)	outcome
NCC(O)c1ccc(O)cc1 (stereo unspecified)	inactive
Clc1ccc(COC(Cn2ccnc2)c2ccc(Cl)cc2Cl)cc1 (stereo unspecified)	inactive
CCCC(C)(COC(N)=O)COC(=O)NC(C)C (stereo unspecified)	inactive
Oc1ccc(Cl)cc1Cc1ccccc1	inactive
C[C@]12C/C(=C/O)C(=O)C[C@@H]1CC[C@@H]1[C@@H]2CC[C@@]2(C)[C@H]1CC[C@]2(C)O	inactive
OCCOc1ccccc1	inactive
N[C@@H](Cc1ccc(N(CCCl)CCCl)cc1)C(=O)O	inactive
CCOP(=S)(OCC)Oc1cc(C)nc(C(C)C)n1	inactive
Oc1ccccc1-c1ccccc1	inactive
c1ccc2c(c1)Nc1ccccc1S2	inactive
CNCC(O)c1ccc(O)cc1 (stereo unspecified)	inactive
